Assay results published in paper PMC3218832.

What was measured:
Experiment in all cases: protein binding microarray; high values mean tight binding
Settings in all cases: dsDNA, one strand shown
RELARELA (p65 homodimer) = RELARELA (p65 homodimer) (Homo sapiens, UniProt Q04206 1-307)
p50p50 homodimer = p50p50 homodimer (Homo sapiens, UniProt P19838 7-356)
p52p52 homodimer = molecular target: T1, p52p52 homodimer (Homo sapiens, UniProt Q00653 4-332)
T1 sequence: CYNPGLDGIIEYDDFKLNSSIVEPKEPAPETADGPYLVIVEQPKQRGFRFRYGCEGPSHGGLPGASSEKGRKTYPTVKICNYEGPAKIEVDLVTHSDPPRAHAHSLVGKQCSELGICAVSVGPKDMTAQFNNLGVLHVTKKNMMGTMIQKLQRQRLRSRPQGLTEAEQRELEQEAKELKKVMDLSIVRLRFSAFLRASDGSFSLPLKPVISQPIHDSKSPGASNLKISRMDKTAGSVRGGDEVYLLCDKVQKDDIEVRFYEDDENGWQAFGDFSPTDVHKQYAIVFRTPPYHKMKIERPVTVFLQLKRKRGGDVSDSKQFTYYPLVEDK

[1] = molecular target: RELA (p65) subunit of heterodimer;p50 subunit (Homo sapiens;Homo sapiens, UniProt Q04206;P19838 1-307;7-356)
[2] = molecular target: RELA (p65) subunit of heterodimer;p52 subunit (Homo sapiens;Homo sapiens, UniProt Q04206;Q00653 1-307;4-332)
RELB subunit;p50 subunit = RELB subunit;p50 subunit (Homo sapiens;Homo sapiens, UniProt Q01201;P19838 120-401;7-356)
RELB subunit;p52 subunit = molecular target: T2, RELB subunit;p52 subunit (Homo sapiens;Homo sapiens, UniProt Q01201;Q00653 120-401;4-332)
T2 sequence 1: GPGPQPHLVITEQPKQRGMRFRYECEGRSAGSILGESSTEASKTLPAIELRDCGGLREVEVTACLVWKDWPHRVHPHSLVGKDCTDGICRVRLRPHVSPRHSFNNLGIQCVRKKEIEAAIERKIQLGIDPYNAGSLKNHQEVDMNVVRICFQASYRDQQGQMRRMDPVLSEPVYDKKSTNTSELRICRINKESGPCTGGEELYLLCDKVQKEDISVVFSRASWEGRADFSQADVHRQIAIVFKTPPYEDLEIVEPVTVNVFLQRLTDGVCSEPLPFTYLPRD
T2 sequence 2: T1 sequence

[3] = molecular target: C-Rel subunit;p50 subunit (Homo sapiens;Homo sapiens, UniProt Q04864;P19838 1-285;7-356)
[4] = molecular target: T3, C-Rel subunit;p52 subunit (Homo sapiens;Homo sapiens, UniProt Q04864;Q00653 1-285;4-332)
T3 sequence 1: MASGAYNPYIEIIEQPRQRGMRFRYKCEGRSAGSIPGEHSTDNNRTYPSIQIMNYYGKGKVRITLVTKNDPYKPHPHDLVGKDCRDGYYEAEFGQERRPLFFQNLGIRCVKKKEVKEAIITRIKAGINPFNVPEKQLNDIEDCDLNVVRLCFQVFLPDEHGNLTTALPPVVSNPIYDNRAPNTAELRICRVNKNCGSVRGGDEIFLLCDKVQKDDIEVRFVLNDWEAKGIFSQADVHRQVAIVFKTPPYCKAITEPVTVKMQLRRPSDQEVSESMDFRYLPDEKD
T3 sequence 2: T1 sequence

RELA (p65) subunit of heterodimer;p50 subunit, sequence (Q04206 1-307, chain 1 of 2): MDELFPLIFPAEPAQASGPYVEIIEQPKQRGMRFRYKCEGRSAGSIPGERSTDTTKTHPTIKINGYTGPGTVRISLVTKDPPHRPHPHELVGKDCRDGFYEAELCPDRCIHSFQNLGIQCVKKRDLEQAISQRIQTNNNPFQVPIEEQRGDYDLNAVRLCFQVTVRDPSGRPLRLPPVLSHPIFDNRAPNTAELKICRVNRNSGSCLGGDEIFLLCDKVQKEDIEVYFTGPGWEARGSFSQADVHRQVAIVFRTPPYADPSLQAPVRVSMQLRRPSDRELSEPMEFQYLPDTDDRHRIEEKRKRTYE
RELA (p65) subunit of heterodimer;p50 subunit, sequence (P19838 7-356, chain 2 of 2): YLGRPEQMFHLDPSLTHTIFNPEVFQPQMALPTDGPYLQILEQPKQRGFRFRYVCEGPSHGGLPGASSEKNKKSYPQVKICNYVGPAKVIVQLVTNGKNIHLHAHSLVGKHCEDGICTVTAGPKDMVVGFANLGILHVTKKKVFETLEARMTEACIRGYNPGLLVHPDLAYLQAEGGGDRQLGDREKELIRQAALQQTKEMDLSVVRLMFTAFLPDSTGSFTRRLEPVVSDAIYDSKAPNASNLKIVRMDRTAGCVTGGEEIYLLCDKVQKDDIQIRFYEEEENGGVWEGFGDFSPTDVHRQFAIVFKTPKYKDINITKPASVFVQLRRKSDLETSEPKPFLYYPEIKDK
RELARELA (p65 homodimer), sequence (Q04206 1-307): as the sequence (Q04206 1-307, chain 1 of 2) above
p50p50 homodimer, sequence (P19838 7-356): as the sequence (P19838 7-356, chain 2 of 2) above

Row | Sequence | binding signal (RELARELA (p65 homodimer)) [z-score] | binding signal (p50p50 homodimer) [z-score] | binding signal (p52p52 homodimer) [z-score] | binding signal [1] [z-score] | binding signal [2] [z-score] | binding signal (RELB subunit;p50 subunit) [z-score] | binding signal (RELB subunit;p52 subunit) [z-score] | binding signal [3] [z-score] | binding signal [4] [z-score]
1 | CGAGAGCCCCT | -0.807 | 0.741 | 0.297 | 0.363 | 0.418 | 0.502 | 0.576 | 0.0988 | 0.379
2 | CAAGATTCCCT | 0.527 | 1.13 | 0.975 | 0.96 | 0.948 | 1.02 | 1.01 | 1.06 | 0.715
3 | CGATAGCCCCC | -0.556 | 0.93 | 0.275 | 0.352 | 0.57 | 0.492 | 0.523 | 0.288 | 0.258
4 | GAAGAAGCCCT | -0.988 | -1.65 | -0.651 | -0.934 | -0.868 | -1.04 | -0.801 | -1.08 | -0.998
5 | CGGGGCACCCC | 0.313 | 0.323 | 1.21 | 0.7 | 1.06 | 0.451 | 1.1 | 0.899 | 1.43
6 | GGGTATATCCC | 1.19 | 0.245 | 2.43 | 0.931 | 1.62 | 0.847 | 0.92 | 0.341 | 1.12
7 | CAGTTCTTCCC | 1.2 | -0.0833 | -0.0924 | 0.385 | 0.0986 | -0.231 | -0.179 | 0.641 | 0.366
8 | GAATATATCCC | 0.0475 | -0.184 | -0.107 | -0.275 | -0.268 | -0.131 | -0.295 | -0.368 | -0.351
9 | CGAGGTGCCCT | -0.746 | -1.52 | -0.61 | -0.798 | -0.84 | -0.973 | -0.87 | -1.16 | -0.789
10 | CGGGTGCCCCC | -0.0899 | 0.777 | 0.373 | 0.794 | 0.707 | 0.779 | 1.05 | 0.974 | 0.84
11 | CAGAGCATCCC | -0.631 | -1.46 | -0.586 | -0.856 | -1.02 | -1.02 | -0.893 | -1.22 | -1
12 | AAAAGGGCCCT | -0.729 | -0.423 | -0.373 | -0.762 | -0.52 | -0.464 | -0.386 | -1.07 | -0.406
13 | AAGTGTATCCC | -0.0644 | -0.719 | -0.379 | -0.553 | -0.504 | -0.584 | -0.4 | -0.695 | -0.382
14 | AAGAATCCCCC | 1.26 | 1.57 | 2.41 | 2.44 | 2.16 | 2.64 | 2.41 | 1.79 | 1.99
15 | AAGTAAGTCCC | 0.51 | 1.02 | 0.587 | 0.837 | 0.459 | 1.1 | 0.647 | 0.768 | 0.419
16 | CGGTGTACCCT | -0.287 | -0.0219 | 0.0503 | -0.317 | -0.282 | -0.0463 | -0.155 | -0.172 | -0.317
17 | GAATGGCCCCT | -0.247 | 0.432 | 0 | 0.128 | 0.262 | 0.27 | 0.242 | -0.321 | -0.168
18 | AGATGGCTCCC | -0.478 | -1.77 | -0.619 | -0.849 | -0.797 | -0.91 | -0.841 | -1.25 | -0.874
19 | AAGTAGACCCT | -0.746 | -0.785 | -0.531 | -0.711 | -0.775 | -0.737 | -0.709 | -1.17 | -0.772
20 | AAGTTATCCCC | 0.516 | 1.08 | 0.864 | 0.995 | 0.69 | 1.26 | 1.11 | 1.16 | 0.506
21 | AGGTAAACCCC | 1.17 | 0.722 | 2.16 | 1.25 | 1.68 | 0.79 | 1.51 | 0.88 | 2.02
22 | CGGTATGTCCT | 0.15 | -0.81 | -0.37 | -0.663 | -0.702 | -0.895 | -0.675 | -0.815 | -0.489
23 | CGAAGCTTCCC | 0.142 | -0.668 | -0.466 | -0.322 | -0.568 | -0.617 | -0.463 | -0.253 | -0.652
24 | GAGAGATTCCC | 1.47 | 0.649 | 0.325 | 0.844 | 0.545 | 0.433 | 0.292 | 0.909 | 0.551
25 | AGATTACTCCT | -0.0935 | -1.24 | -0.548 | -0.691 | -0.875 | -1.01 | -0.843 | -1.01 | -0.848
26 | GAAAATATCCT | -0.0981 | -1.17 | -0.53 | -0.742 | -0.608 | -1.05 | -0.797 | -0.995 | -0.675
27 | CAGGACACCCT | -0.817 | -1.69 | -0.717 | -0.865 | -0.828 | -0.795 | -0.656 | -1.21 | -0.705
28 | GAGGACGTCCC | 0.381 | 0.144 | 0.388 | 0.0977 | 0.262 | 0.14 | 0.0168 | 0.15 | 0.205
29 | CAGGGCTCCCT | -0.815 | -0.631 | -0.475 | -0.698 | -0.717 | -0.43 | -0.477 | -0.901 | -0.708
30 | AAAATAACCCC | 0.617 | 1.07 | 1.26 | 1.03 | 1.24 | 0.895 | 1.14 | 0.682 | 1.16
